Consider six compounds from PubChem BioAssay (NCATS).

A short description of assay [1]: qHTS for Inhibitors of the Functional Ribonucleoprotein Complex (vRNP) of Lassa (LASV) Arenavirus: LASV Primary Screen - GLuc reporter signal (AID 1347082; calls by dose curve; tested in HEK293 reporter line; also: % is scaled to controls: 0 for no effect and ±100 for the full control effect; nearly all actives have a fitted effect of over 60% in size).
The nature of assay [2]: qHTS for Inhibitors of the Functional Ribonucleoprotein Complex (vRNP) of Lassa (LASV) Arenavirus: Viability assay - alamar blue signal for LASV Primary Screen (AID 1347083; calls by dose curve; tested in HEK293 reporter line; also: nearly all actives have a fitted effect of over 80% in size; also: potency is read from the fitted curve at half-maximal effect).
Assay [3] is described as follows: qHTS for Inhibitors of the Functional Ribonucleoprotein Complex (vRNP) of Lymphocytic Choriomeningitis Arenaviruses (LCMV): Viability assay - alamar blue signal for LCMV Primary Screen (AID 1347085; calls by dose curve; tested in HEK293 reporter line; also: nearly all actives have a fitted effect of over 80% in size; also: potency is read from the fitted curve at half-maximal effect).
A short description of assay [4]: Cytotoxicity counterscreen for inhibitors of SARS-CoV-2 cell entry (AID 1645845). Also: nearly all actives have a fitted effect of over 50% in size. Put shortly: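 48 h compound treatment (after 1 h preincubation), HEK293-ACE2 cells, 37 C/5% CO2; ATP luminescence endpoint; normalized to cell wells and media blanks.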
Assay [5] is described as follows: Primary qHTS to identify inhibitors of SARS-CoV-2 cell entry (AID 1645846). Also: nearly all actives have a fitted effect of over 45% in size. To be noted: activity change, negative = inhibition: at 57.1 µM (top of the series) unless noted. In a few lines:
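Using luciferase-reporting pseudoviruses carrying Wuhan-Hu-1 spike, the screen tracks entry into stably ACE2-expressing cells over 48 hr. Activity is expressed relative to spike particles versus particles lacking any fusion protein.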

For the next assay, the system named is CRL-7250. The assay can be described thus: qHTS assay to identify novel small-molecules to repurpose for Merkel cell carcinoma treatment (AID 1296009; active = well fitted curve in the direction sought with a large enough effect; an effect the other way counts as inactive or inconclusive; also: nearly all actives have a fitted effect of over 60% in size). The following applies: MCC and control cell lines, CellTiter-Glo viability, 72 h; series mostly up to 92 µM. In a few lines: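 72 hr, 37 degree celsius; NPC 8-pt / MIPE 11-pt dose response; compound pinned in DMSO; CellTiter-Glo, 10 min RT, luminescence; normalized to no-cell and DMSO controls.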

Assay [6] in a line: Inducers of the Endoplasmic Reticulum Stress Response (ERSR) in human glioma: Validation (AID 504836; active = well fitted curve in the direction sought with a large enough effect; an effect the other way counts as inactive or inconclusive; also: 0% is about no effect). In a few lines: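 ERSR induction read as luciferase luminescence (Bright-Glo, 10 min at room temperature) in stably transfected human U87-MG glioma cells exposed to compounds for 16 h, using GRP78 as sensor.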
The target in assay [7] is Nucleoprotein (Lymphocytic choriomeningitis virus (strain Armstrong)) (UniProt P09992). As to the kind of experiment: qHTS for Inhibitors of the Functional Ribonucleoprotein Complex (vRNP) of Lymphocytic Choriomeningitis Arenaviruses (LCMV): LCMV Primary Screen - GLuc reporter signal (AID 1347086). Also: nearly all actives have a fitted effect of over 70% in size. Also: potency is read from the fitted curve at half-maximal effect. As to activity change, negative = inhibition: % is scaled to controls: 0 for no effect and ±100 for the full control effect.
Nucleoprotein (Lymphocytic choriomeningitis virus (strain Armstrong)), sequence (P09992 whole entry, looked up): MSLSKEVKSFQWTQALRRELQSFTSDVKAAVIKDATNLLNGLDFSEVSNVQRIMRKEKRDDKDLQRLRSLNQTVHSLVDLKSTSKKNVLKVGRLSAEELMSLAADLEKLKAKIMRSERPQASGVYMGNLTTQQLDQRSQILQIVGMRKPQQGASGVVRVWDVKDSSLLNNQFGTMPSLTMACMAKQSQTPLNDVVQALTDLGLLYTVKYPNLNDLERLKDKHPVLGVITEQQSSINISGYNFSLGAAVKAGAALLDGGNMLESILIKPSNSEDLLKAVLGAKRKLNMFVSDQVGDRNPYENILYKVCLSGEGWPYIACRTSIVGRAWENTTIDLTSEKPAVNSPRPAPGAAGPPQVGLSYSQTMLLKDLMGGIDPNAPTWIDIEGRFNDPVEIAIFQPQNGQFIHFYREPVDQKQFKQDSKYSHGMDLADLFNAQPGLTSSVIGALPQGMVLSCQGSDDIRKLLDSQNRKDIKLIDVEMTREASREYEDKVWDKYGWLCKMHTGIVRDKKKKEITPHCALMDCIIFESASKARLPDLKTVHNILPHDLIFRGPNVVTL
Assay [8] in a line: qHTS profiling of the MIPE4 collection as inhibitors of Plasmodium falciparum (3D7) proliferation (AID 743344; call rule not given here;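 also: scaled between DMSO vehicle wells and 0.29 µM artemisinin as full inhibition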). To be noted: P. falciparum 3D7 in erythrocytes, SYBR Green DNA fluorescence, 72 h; at 28.5 µM (top of the series) unless noted. Put shortly:
(§1)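 Erythrocytes infected with P. falciparum (0.3% parasitemia, 2.5% hematocrit) incubated with compounds 72 h at 37 C, 5% CO2. Lysis with saponin/Triton buffer containing SYBR Green I, overnight at room temperature in the dark; DNA fluorescence (485/535 nm) normalised to 0.29 uM artemisinin and DMSO.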

The nature of assay [9]: qHTS profiling of the MIPE4 collection as inhibitors of Plasmodium falciparum (DD2) proliferation (AID 743345; call rule not given here). The following applies: P. falciparum Dd2 in erythrocytes, SYBR Green DNA, 72 h; at 28.5 µM (top of the series) unless noted. In a few lines:
as §1

The nature of assay [10]: qHTS profiling of the MIPE4 collection as inhibitors of Plasmodium falciparum (DD2) proliferation (Rep 2) (AID 743346; call rule not given here). To be noted: P. falciparum Dd2 in erythrocytes, SYBR Green DNA, 72 h; at 28.5 µM (top of the series) unless noted. In a few lines: as §1
Assay [11] is described as follows: qHTS profiling of the MIPE4 collection as inhibitors of Plasmodium falciparum (HB3) proliferation (AID 743347; call rule not given here;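 also: plate controls were DMSO vehicle wells for no effect and artemisinin wells for full effect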). To be noted: P. falciparum HB3 in erythrocytes, SYBR Green DNA, 72 h; at 28.5 µM (top of the series) unless noted. Put shortly:
as §1

Results filed as inconclusive are left out. Activity calls are given as the source filed them. Unless noted, calls follow the shape of the full dose curve.

For `OC1CCC(Nc2ncc3nc(Nc4c(F)cc(F)cc4F)n([C@@H]4CCOC4)c3n2)CC1` (some centres not stated), the Potency entry (in assay [1]; in [4]; in assay [5]; in the assay with CRL-7250) was “inactive” in each case. The Potency in [2] was 24.3 µM (active); in [3], 21.7 µM (active).
As for `COc1ccc2cc([S+]([O-])Cc3ncc(C)c(OC)c3C)nc2c1`, in assay [6], the outcome was inactive. Besides, the Potency result (in [1]; in assay [2]; in assay [3]; in assay [7]; in the assay on CRL-7250) was “inactive” in each case.
As to `Cc1ccccc1C(C(=O)NC1CCCCC1)N(C(=O)Cn1ccnc1C)c1cccc(F)c1` (configuration not stated), the Potency entry (in [1]; in assay [2]; in assay [3]; in assay [7]; in assay [4]; with CRL-7250) was “inactive” in each case. In assay [5], the activity change, negative = inhibition is -3.95%.
As for `CCOC1OC(=O)C[C@H]1NC(=O)[C@@H]1CCCN1C(=O)[C@@H](NC(=O)c1ccc(N)c(Cl)c1)C(C)(C)C` (some centres not stated), the parasite growth, % of DMSO control in assay [8] was determined as 265%. Moreover, the parasite growth remaining, % of DMSO control (lower = more inhibition) in [9] came out at 97.4%. The compound also displayed a parasite growth, % of control (lower = inhibition) in assay [10] of 67.6%. In assay [11], this compound displayed a growth, % of control of 216%. The Potency entry (in [1]; in [2]; in [3]; with CRL-7250) was “inactive” each time.
For `CC1(C)Cc2c(sc(NC(=S)NC(=O)c3ccccc3)c2C(=O)O)CO1`, the values for the Potency in assay [2] and in assay [3] were 21.7 µM (active) and 38.5 µM (active), respectively. Besides, the Potency entry (in [4]; in [5]; in the assay on CRL-7250) was “inactive” each time.
Consider `C[C@@H]1CN(Cc2ccc(F)cc2)[C@@H](C)CN1C(=O)c1cc2c(C(=O)C(=O)N(C)C)cn(C)c2cc1Cl`, for which the Potency result (in assay [1]; in assay [4]; in the assay on CRL-7250) was “inactive” in each case. In [7], the Potency is 30.6 µM (active). In addition, the activity change, negative = inhibition in assay [5] was -24.1%.
